Compound activity (PubChem)
CendR NRP1 mod – alters CendR peptide binding to human NRP-1. inhibition, % at 25 µM. 360,000 compounds, 0.85% hits. AID 602438. FAM-RPARPAR peptide binding to NRP-1, fluorescence polarization. O14786;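 active means inhibition or corrected inhibition above about 18%, plus a signal ratio from 0.5 to 1.5, limit read from the data, passing the limit was not always enough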
ARNT-TACC3 inh – ARNT/TACC3 interaction disruption. 390,000 compounds, 0.66% hits. inhibition, % at 9.99 µM. Q9Y6A5. AlphaScreen His-ARNT PAS-B/GST-TACC3 binding, luminescence; TACC3 fragment carries E629A point mutation. AID 623870;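 active means mean inhibition of replicates at least 50% and at least half of replicates each reaching 50%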;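 further: 0% = complete ARNT plus TACC3 wells and 100% = ARNT alone without TACC3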
hiPSC survival – increases survival of single human iPS cells; hiPSC single-cell survival, ATPlite luminescence; 100% = ROCK inhibitor wells, 0% = DMSO; survival enhancement, % at 20 µM; 360,000 compounds, 0.044% hits; in the data active means survival enhancement above about 18%;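 further: cells exposed to compounds for 16 hours before the ATP read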
ABCB6 inh MLPCN – human ABCB6 transporter inhibition; 360,000 compounds, 0.19% hits; Q9NP58; fluorescence ratio to DMSO, % at 10 µM; K562-ABCB6 porphyrin accumulation, flow cytometry, 1 h; hits give low values;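 active means fluorescence ratio to DMSO below 75%, the collection mean minus 3 SD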;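 further: signal is porphyrin accumulated inside mitochondria; 100% equals median channel fluorescence of DMSO control wells; lower ratio means ABCB6 inhibition with less porphyrin fluorescence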
INS-1E GSIS act – GLuc luminescence reporter in INS-1E cells, primary screen for activators of glucose-dependent secretion of insulin. INS-1E GLuc reporter insulin secretion, 2-3 h. activation, % at 16.6 µM. 370,000 compounds, 0.61% hits;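 active means lowest replicate activation of at least 40%, so every replicate reaches that level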;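 further: 0% = median of neutral control wells and 100% = median of IBMX positive control wells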
* marks the source's active call; other numbers are inactive results; nt = no result given; + = active, no number. Shown are actives, neighbours in structure and some others; about 1.8% of the full set was active somewhere.

SMILES	CendR NRP1 mod	ARNT-TACC3 inh	hiPSC survival	ABCB6 inh MLPCN	INS-1E GSIS act
Cc1cccc(S(=O)(=O)N2CCCCN3[C@@H](CO)[C@@H](c4ccc(C#CC(C)C)cc4)[C@@H]3C2)c1	nt	8.1	nt	nt	56.7*
Cc1ccc(-c2nc(CS(=O)CC(=O)NC(C)CCc3ccccc3)c(C)o2)cc1 (centres undefined)	11.2	-0.7	-0.1	97.0	-28.4
Cc1ccc(C(c2c(C)nn(-c3ccccc3)c2N)c2c(C)nn(-c3ccccc3)c2N)cc1	30.2*	2.7	-0.4	100.0	-20.2
Cc1c(NC(=S)N/N=C/c2cc([N+](=O)[O-])ccc2O)c(=O)n(-c2ccccc2)n1C	16.2	69.6*	0.3	101.0	-19.9
COC(=O)C[C@@H]1C[C@@H]2c3cc(NC(=O)Nc4ccc(C(F)(F)F)cc4)ccc3O[C@@H]2[C@@H](CO)O1	nt	nt	nt	nt	-17.1
CCOC(=O)C1C(=O)C=C(c2cccs2)CC1c1ccccc1C (centres undefined)	15.3	3.7	-0.6	101.0	49.0*
Cc1ccc(S(=O)(=O)Nc2ccc3c(c2)C(=O)N([C@H](C)CO)C[C@H](C)[C@@H](CN(C)C(=O)Nc2c(C)noc2C)OCCCC[C@H](C)O3)cc1	nt	-7.9	nt	nt	17.2
CCCNC(=O)c1nnsc1S(=O)c1ccc(Cl)cc1 (centres undefined)	0.7	-12.5	-6.2	105.0	115.1*
COc1ccc2c3c(n(C)c2c1)[C@@H](CO)N(Cc1ccccc1)CC31CCN(CC2CC2)CC1	nt	nt	nt	nt	2.4
CCc1cc(C(=O)Nc2nc(-c3ccccn3)cs2)sc1C	-21.3	65.3*	-0.5	106.0	7.7
COc1ccccc1NS(=O)(=O)c1cc(NC(=O)c2ccc3c(c2)OCCO3)ccc1C	29.8*	-0.7	2.8	94.0	-6.7
Cc1cc(NC(=O)CCC(=O)N(Cc2ccco2)C2(C(=O)NC3CCCCC3)CCN(C)CC2)no1	3.9	1.5	-2.2	94.0	nt
C[C@H]1CN([C@@H](C)CO)C(=O)c2cccc(NS(=O)(=O)c3cn(C)cn3)c2O[C@@H]1CN(C)C(=O)Nc1ccc2c(c1)OCO2	nt	-2.4	nt	nt	18.7
CSc1nc(N)n2nc(C(C)(C)C)cc2n1	4.7	10.6	0.1	103.0	54.1*
Cc1ccc2c(C)c(C(=O)Nc3ccc(S(N)(=O)=O)cc3)oc2c1C	39.6*	30.7	0.0	93.0	9.8
CC(=NNc1nc2ccccc2s1)c1ncccn1	-7.3	63.4*	3.8	106.0	-0.5
O=C(Nc1ccccc1)N1CCCCN2[C@H](CO)[C@H](c3ccc(C#Cc4ccccn4)cc3)[C@H]2C1	nt	11.2*	nt	nt	-10.2
Nc1ccc2c(O)cc(S(=O)(=O)O)cc2c1	27.8*	33.0	2.0	98.0	nt
O=C(C1CC1)N1CC2(C1)[C@H](c1ccccc1)[C@@H](CO)N2Cc1cncnc1	nt	nt	nt	nt	24.0
Cc1ccc(C(=O)N/C(=C\c2sccc2C)C(=O)NCc2ccco2)cc1	39.3*	9.3	-1.4	101.0	nt
COc1ccc(NC(=O)Nc2ccc3c(c2)C(=O)N([C@H](C)CO)C[C@H](C)[C@@H](CN(C)C(=O)CCC(F)(F)F)OCCCC[C@@H](C)O3)cc1	nt	2.7	nt	nt	2.2
COc1cc(/C=N/NC(=O)CNC(=O)c2ccncc2)ccc1O	-1.3	-8.4	0.3	99.0	11.6
COCCN(C(=O)c1ccc(C)c(S(=O)(=O)N2CCOCC2)c1)c1c(N)n(CC(C)C)c(=O)[nH]c1=O	28.7*	-0.5	-0.4	102.0	19.4
CC(Oc1ccc2c(c1)c1ccnc3c4ccccc4c(=O)n2c13)C(=O)NCCN1CCOCC1 (centres undefined)	-14.4	48.3*	-1.4	98.0	nt
Cn1nc2c(c1C(=O)N1CCCC(C(=O)c3cc(F)ccc3F)C1)CCCC2 (centres undefined)	52.8*	nt	-1.4	102.0	-1.0
SMILES	CendR NRP1 mod	ARNT-TACC3 inh	hiPSC survival	ABCB6 inh MLPCN	INS-1E GSIS act
O=C(C[C@H]1CC[C@H](NC(=O)Nc2ccc(C(F)(F)F)cc2)[C@H](CO)O1)NCc1cc(F)cc(F)c1	nt	1.7	nt	nt	8.3
COc1ccccc1Nc1ccc2c(O)cc(S(=O)(=O)O)cc2c1	71.0*	+	-0.9	97.0	-4.5
COc1ccc(/C=C/C(=O)NCC(=O)N/N=C/c2ccc(OC)cc2)cc1	19.8*	-10.6	-1.8	104.0	6.0
CC(=O)Nc1ccc(Oc2nc(-c3ccccn3)nc3ccccc23)cc1	-5.5	58.5*	-0.2	106.0	2.0
C[C@@H]1CN([C@@H](C)CO)C(=O)c2cc(C3=CCCCC3)cnc2O[C@@H]1CN(C)S(C)(=O)=O	nt	nt	nt	nt	15.7
COc1ccc(N2CCN(C(=O)c3cn(C4CCCC4)c(=O)c4c3c3ccccc3n4C)CC2)cc1	39.3*	4.0	-3.8	98.0	nt
Cc1c(Br)c([N+](=O)[O-])nn1CC(=O)NCc1cccs1	25.4*	-3.2	-0.5	92.0	nt
